The source of these data is PubChem BioAssay AID652181 (The Scripps Research Institute Molecular Screening Center, 2013).

The experiment relates to Hsp90 CT. The experiment can be described thus: direct binding to Hsp90 C-terminal domain – biophysical, surface plasmon resonance, orthogonal assay for selective HSP90 inhibitor project, late-stage follow-up (AID 652181). The following applies: Surface plasmon resonance binding to HSP90 domains, at 200 µM, stronger effect = higher value. (SPR reads the build-up and loss of mass on a sensor chip optically.)

SMILES strings stand for the structures.

`Cc1c(-c2nc(-c3ccc(C(F)(F)F)cc3)no2)n(C)oc1=O` yielded a binding of 7.47.
The molecule `Cc1c(-c2nc(-c3ccc(C(C)(C)C)cc3)no2)n(C)oc1=O` gave a binding of 4.46.
The result for `CCc1ccc(OCc2ccc(C(=O)OC)o2)cc1` reads 6.78; that for `COC(=O)c1ccccc1OCCCOc1ccc(C)cc1OC`, 10.2.
The result for `COc1cc(/C=N/Nc2ccc(Cl)c(C(=O)O)c2)ccc1OC(=O)c1ccc(F)cc1` reads -4.19.
The result for `COc1ccccc1NC(=O)c1coc(=O)c(Br)c1` reads 11.7; that for `CC(=O)Nc1ccccc1OCC(=O)c1cc(C)n(Cc2cccs2)c1C`, 10.6.
Molecule `CCOC(=O)c1csc(NC(=O)c2cc3ccccc3o2)n1` registered a binding of 6.43.
As for `CCOC(=O)C1=C(c2ccc(OC)cc2)C(=O)c2ccccc2C1=O`, the figure is 11.2; as for `Cc1cc(NO)nc(-c2ccc(Br)cc2)n1`, 0.77.
